From PubChem BioAssay AID504848 (National Center for Advancing Translational Sciences (NCATS), 2011)
Several values for one entry are separate records, joined by “and”; a condition that tells them apart may be missing. Equal entries are not always repeated. The whole screen tested about 2,300 compounds, of which about 1,400 (61%) were called active. Inconclusive results (about 29%) are left out. The call rests on the fitted dose curve; in most records, active means well fitted inhibition curve with a large enough effect; inconclusive means small, poorly fitted or top-dose-only effect, or effect the other way; inactive means no such curve, though single readings can be large or run the other way. The set was probably picked from earlier hits. The list shows a part of the results.

Experiment: Confirmation screen for delayed death inhibitors of the malarial parasite plastid, 96 hour incubation; further: nearly all actives have a fitted effect of over 60% in size
Settings: P. falciparum luciferase growth in erythrocytes; series mostly up to 28.7 µM
Summary of the method: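 Erythrocytes infected with luciferase-expressing P. falciparum (2% hematocrit, 0.1% parasitemia final) in RPMI 1640 with 0.5% Albumax, exposed to compounds 96 h at 37 C, 5% CO2. Growth inhibition read as decreased luciferase luminescence.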
Potency means the concentration at half of the fitted maximal effect.

Row | Structure (SMILES) | Potency
1 | O=C(CCNC(=O)c1ccc(Cl)cc1)NC1CCCc2ccccc21 (stereo not given) | 12.6 µM (active)
2 | CCN(CC)c1ccc(-c2sc(Nc3ccccc3)n[n+]2-c2ccc(F)cc2)cc1 | 12.6 µM (active)
3 | CCCCN(C)CCNC(=O)c1cc2c(=O)[nH]c3ccccc3c2n1C | 12.6 µM (active)
4 | COc1ccc(C2c3[nH]c4ccccc4c3CCN2Cc2ccoc2)c(F)c1 (stereo not given) | 12.6 µM (active)
5 | COc1cccc(NC(=O)CSc2nc3n[nH]c(C)c3c(=N)n2-c2cccc(OC)c2)c1 | 6.31 µM (active)
6 | COCCN(C(=O)CCCC(=O)Nc1ccccn1)C(C(=O)NC1CCCCC1)c1ccc(C)cc1 (stereo not given) | 10 µM (active)
7 | COc1ccccc1-c1cc(C(=O)N/N=C/c2sccc2C)c2ccccc2n1 | 3.55 µM (active)
8 | O=S(=O)(CC(CN1CCCCC1)N1CCCCC1)c1ccccc1 (stereo not given) | 7.94 µM (active)
9 | CC(C)(C)C1C/C(=C/c2ccccn2)C(=O)/C(=C/c2ccccn2)C1 (stereo not given) | 0.158 µM (active)
10 | O=C(c1ccccc1)N1CCCC(c2ccc(Cl)cc2)=N1 | 12.6 µM (active)
11 | CC(C)(C)OC(=O)NCCCCCNC(=O)c1[nH]cnc1C(=O)Nc1nccs1 | 7.08 µM (active)
12 | O=C(CSc1nc2cc([N+](=O)[O-])ccc2n1-c1ccccc1)NCc1ccc2c(c1)OCO2 | 11.2 µM (active)
13 | O=C(OCC(=O)N1CCN(c2ccccc2)CC1)c1cc(Cl)ccc1[N+](=O)[O-] | inactive
14 | COc1ccc(N2CCc3c(C)nc4c(OC)cc(OC)cc4c32)c(OC)c1 | 5.01 µM (active)
15 | Brc1ccc2[nH]c3c(c2c1)CCC3 | inactive
16 | COc1ccc(Cl)cc1NC(=O)C1Cc2cc(S(=O)(=O)N3CCCC3)ccc2N1C(C)=O (stereo not given) | 11.2 µM (active)
17 | Cc1cc(C)n2nc(SCC(=O)N3CCN(c4ccc(F)cc4)CC3)nc2n1 | 12.6 µM (active)
18 | COc1ccc(NC2CCCN(C(=O)CCc3ccncc3)C2)cc1OC (stereo not given) | inactive
19 | O=C(CNC(=O)C1CCCCC1)OC(C(=O)c1ccccc1)c1ccccc1 (stereo not given) | 15.8 µM (active)
20 | CSc1ccc(C2c3[nH]c4ccccc4c3CCN2C(=O)c2ccnn2C)cc1 (stereo not given) | 3.98 µM (active)
21 | CCCCCNc1nc2sc3c(c2c(=O)n1-c1cccc(Cl)c1)CCN(C)C3 | 2.24 µM (active)
22 | COc1ccc(-n2c(C)cc(C(=O)Cn3c(NCCO)nc4ccccc43)c2C)cc1 | 10 µM (active)
23 | CCCCNC(=O)c1onc(CSc2cc(C)ccc2C)c1C(=O)O | inactive

Row | Structure (SMILES) | Potency
24 | O=C(C1CCC1)N1CCc2cc(S(=O)(=O)NCc3ccco3)ccc21 | inactive
25 | CCC/C(=N\NC(=O)c1ccco1)c1ccc(Cl)s1 | 12.6 µM (active)
26 | Cc1ccccc1CN(C)Cc1cc(=O)oc2c(C)c(C)ccc12 | 15.8 µM (active)
27 | Cn1c(=O)n(C)c2cc(NC(=O)CCl)ccc21 | 2 µM (active)
28 | CC(C)CCSc1nc(N)c(C#N)cc1C#N | 5.62 µM (active)
29 | Cc1cc[n+]2cc(-c3cccc([N+](=O)[O-])c3)c(-c3cccc([N+](=O)[O-])c3)cc2c1 | 0.112 µM (active)
30 | C=CCNC(=O)c1onc(CSc2ccc(F)c(F)c2)c1C(=O)O | inactive
31 | COc1ccc(NC(=O)Cc2coc3cc(C)c(C(C)C)cc23)cc1S(=O)(=O)N1CCOCC1 | 7.94 µM (active)
32 | COc1ccc(OC)c(/C=C/c2c([N+](=O)[O-])c(=O)n(C)c(=O)n2C)c1 | 12.6 µM (active)
33 | O=C(CCN1C(=O)/C(=C\c2ccc(F)cc2)SC1=S)Nc1ccccc1 | inactive
34 | Cc1c(CC(=O)N2C[C@H]3C[C@@H](C2)c2cccc(=O)n2C3)c(=O)oc2cc3occ(C(C)(C)C)c3cc12 | 12.6 µM (active)
35 | Cc1cccc(Nc2nc3c(S(=O)(=O)c4ccccc4)nnn3c3ccccc23)c1C | 3.98 µM (active)
36 | Cc1cc2nsnc2c(S(=O)(=O)N2CCN(C)CC2)c1C | inactive
37 | CCOC(=O)c1c(-c2cccc(C)c2)csc1NC(=O)c1c(-c2ccccc2)noc1C | 8.91 µM (active)
38 | Cc1cc(OCC(=O)N2CCCC2)cc(C)c1Cl | inactive
39 | O=C(NC1C=CS(=O)(=O)C1)c1sc2ccccc2c1Cl (stereo not given) | 0.398 µM (active)
40 | COc1cc(C(=O)Nc2ccc(Nc3ccccc3)cc2)cc(OC)c1OC | 5.01 µM (active)
41 | COC(=O)C(=C/C(C)=C/c1cccs1)C(=O)OC | 12.6 µM (active)
42 | COc1ccc(NC(=S)N(CCCN2CCCCCC2)Cc2cccs2)cc1 | 11.2 µM (active)
43 | Cc1ccc(-c2nn(C(C)(C)C)c3ncnc(N)c23)cc1 | 5.01 µM (active)
44 | CCn1c(SCC(=O)Nc2ccc(C)cc2)nc2sc3c(c2c1=O)CCN(C)C3 | 0.708 µM (active)
45 | CCCn1c(=NC(=O)CCS(=O)(=O)c2ccccc2)sc2cc(S(N)(=O)=O)ccc21 | 12.6 µM (active)
46 | Cc1cc2nc3c(=O)[nH]c(=S)[nH]c3nc2cc1NC(=O)C(F)(F)F | 14.1 µM (active)

Row | Structure (SMILES) | Potency
47 | Cc1ccc(-n2cc(CN3CCC(CO)(Cc4cccc(C(F)(F)F)c4)CC3)cn2)cc1 | 7.94 µM (active)
48 | CC/C(=N\OC(=O)c1ccc(OC(C)C)cc1)c1ccc(C)cc1 | 11.2 µM (active)
49 | O=C(CCCN1C(=O)/C(=C\c2cccs2)SC1=S)Nc1ccc(O)cc1 | 3.98 µM (active)
50 | O=C(COc1ccc(Br)cc1)Nc1cc(S(=O)(=O)N2CCCCC2)ccc1N1CCCCC1 | 3.98 µM (active)
51 | Cc1sc(N/N=C/c2cccnc2)nc1-c1ccccc1 | 12.6 µM (active)
52 | COc1cccc(CN(C)CC2CCCN(CCc3ccc(Cl)cc3)C2)c1OC (stereo not given) | 2.82 µM (active)
53 | CCC/C(C#CCCN1C(=O)c2ccccc2C1=O)=C1/c2ccccc2C(=O)N1c1ccccc1 | 5.01 µM (active)
54 | O=C(Cc1cn2ccsc2n1)Nc1nc2c(s1)CCCC2 | inactive
55 | CCN(CC)CCC[C@H](C)Nc1ccnc2cc(Cl)ccc12 | 0.501 µM (active)
56 | COc1ccc(OC)c(NC(=O)c2nc(S(=O)(=O)Cc3ccccc3)ncc2Cl)c1 | inactive
57 | O=C(NCCN1CCOCC1)c1ccc(Cl)c(S(=O)(=O)N2CCCCC2)c1 | 14.1 µM (active)
58 | Cc1ccc2c(c1)c1c3n2CCN(C(=O)CCl)C3CCC1 (stereo not given) | 14.1 µM (active)
59 | Cc1cc(C)nc(SCc2nnc(SCC(=O)Nc3nc(-c4ccccc4)cs3)n2C)n1 | 14.1 µM (active)
60 | O=C(NC(Cc1ccccc1)c1nc2ccccc2[nH]1)C1CC(=O)N(c2ccc3c(c2)OCCO3)C1 (stereo not given) | 14.1 µM (active)
61 | COc1ccc2[nH]c3c(NCCN(C(C)C)C(C)C)ncnc3c2c1 | 3.98 µM (active)
62 | C[C@@H]1CCC2[C@@H](C)[C@@H](O)O[C@@H]3O[C@@]4(C)CC[C@@H]1[C@@]23OO4 (stereo not given in full) | 0.0251 µM (active)
63 | COc1ccccc1-c1cc(C(=O)N/N=C/c2ccc(C)s2)c2ccccc2n1 | 5.01 µM (active)
64 | CCCn1c(CN2CCN(C(=O)OCC)CC2)nc2cc(NC(=O)C(C)C)ccc21 | 10 µM (active)
65 | CCc1c(C(=O)NCCc2cccc(C)c2)[nH]c(C)c1C(C)=O | 12.6 µM (active)
66 | CC1CCN(C(=O)C2CCCN(c3ncnc4c3nc3n4CCCCC3)C2)CC1 (stereo not given) | 11.2 µM (active)
67 | CCOc1ccc2c(c1)C(c1ccccc1)=NNC(c1ccccc1)=N2 | 10 µM (active)
68 | CSc1cccc(CN2CCC(Oc3cccc(C(=O)N4CCCC4)c3)CC2)c1 | 12.6 µM (active)
69 | Cc1ccc(S(=O)(=O)N2CCC(C(=O)Nc3ccc(S(=O)(=O)N4CCCC4)cc3)CC2)cc1C | 7.08 µM (active)

Row | Structure (SMILES) | Potency
70 | Cc1ccc2c(c1)N(CCC(=O)NCc1ccco1)C(=O)CO2 | inactive
71 | O=C(CSc1nc2ccccc2n1-c1ccccc1)Nc1ncc(Cl)cc1Cl | 10 µM (active)
72 | Cc1ccc(S(=O)(=O)C2(C(=O)N3CCCCCC3)CC2)cc1 | inactive
73 | Cc1ccnc(NCc2cccc3ccccc23)c1 | 10 µM (active)
74 | O=C(COC(=O)c1ccc(O)cc1O)Nc1ccc2ccccc2c1 | inactive
75 | O=C(CCc1ccccc1)NNC(=O)c1ccccn1 | 6.31 µM (active)
76 | CCOC(=O)[C@H]1[C@H]2COc3cc(OC)ccc3[C@@H]2N2C(=O)N(c3ccc(Cl)cc3)C(=O)[C@@]12C | inactive
77 | Cc1cccc(N2CCN(S(=O)(=O)c3ccc4c(c3)NC(=O)CO4)CC2)c1C | 11.2 µM (active)
78 | CN(C)CCn1c(=O)n(Cc2ccco2)c(=O)c2c3c(sc21)CCCCC3 | 10 µM (active)
79 | CN(c1ccccc1)S(=O)(=O)c1ccc(NC(=O)c2nc(S(C)(=O)=O)ncc2Cl)cc1 | inactive
80 | CCCCn1c(=O)[nH]c(=O)c2c1nc(Cn1ncc(Cl)c(Cl)c1=O)n2CCC | 10 µM (active)
81 | Cn1nnnc1Sc1ncnc2scc(-c3cccc(F)c3)c12 | 6.31 µM (active)
82 | O=C(C[n+]1cc(Br)cc2ccccc21)c1ccccc1 | 5.01 µM (active)
83 | COc1ccc(N2CCN(CCCn3c(=S)[nH]c4ccccc4c3=O)CC2)cc1 | 12.6 µM (active)
84 | Cc1nn(C)c(C)c1C(C)NC(=O)c1ccc(OC2CCN(Cc3ccccn3)CC2)cc1 (stereo not given) | inactive
85 | COC(=O)/C(=C\c1cc(OC)c(OC)c(OC)c1)c1nc2ccccc2[nH]1 | 11.2 µM (active)
86 | O=C(CCCO)NNc1c2ccccc2nc2ccccc12 | 6.31 µM (active)
87 | COc1ccc(C#Cc2ccc3c(=O)c4ccccc4n(C)c3c2)cc1 | 10 µM (active)
88 | COc1ccc2cc3cc(C(=O)Nc4ccc5c(c4)OCO5)oc3nc2c1 | 0.891 µM (active)
89 | COc1ccc(C2c3c(ncn(CCN4CCOCC4)c3=N)Oc3ccc4ccccc4c32)cc1OC (stereo not given) | 2 µM (active)
90 | CCCCN(CCCC)CCC(O)c1cc2c(Cl)cc(Cl)cc2c2cc(C(F)(F)F)ccc12 (stereo not given) | 39.8 nM (active) and 20 nM (active)
